Cruzain inh noDet: inhibitors of Trypanosoma cruzi cruzain without detergent; Potency, µM, most hits filed as inhibitors; purified cruzain, Z-FR-AMC fluorescence, no detergent; 200,000 compounds, 2.3% hits; P25779; AID 1476; also: nearly all actives have a fitted effect of over 40% in size
Target sequence (P25779 123-467 limits assumed): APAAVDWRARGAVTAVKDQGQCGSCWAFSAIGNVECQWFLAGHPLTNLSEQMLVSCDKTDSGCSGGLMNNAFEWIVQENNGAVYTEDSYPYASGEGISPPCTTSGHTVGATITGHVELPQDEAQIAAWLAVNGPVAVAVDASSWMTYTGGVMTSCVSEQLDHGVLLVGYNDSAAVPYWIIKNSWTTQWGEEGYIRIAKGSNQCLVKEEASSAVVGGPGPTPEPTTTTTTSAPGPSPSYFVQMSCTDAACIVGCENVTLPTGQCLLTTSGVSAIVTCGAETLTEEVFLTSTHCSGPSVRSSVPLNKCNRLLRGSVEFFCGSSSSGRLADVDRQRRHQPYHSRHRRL
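Detergent-free condition (0.00005% Triton X-100) in acetate buffer pH 5.5 with DTT. 1.5 nM enzyme and compound were pre-mixed 15 min, then 2 uM Z-FR-AMC substrate added; reaction progress from fluorescence change between first and third reads (60 s).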
NS1 inh: influenza NS1 inhibition | Potency, µM (doses to about 46.1 µM) | 270,000 compounds, 0.4% hits | AID 2326; calls by dose curve; also: actives are rising curves; nearly all actives have a fitted effect of over 50% in size
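Read-out: OD600 growth recovery of NS1-expressing budding yeast. Cells grown overnight at 30C in -URA glucose medium, washed, resuspended and diluted 1:100 in 2% galactose assay medium, pH 6.0. Same strain lacking NS1 served as positive control.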
Cruzain inh Det: inhibitors of Trypanosoma cruzi cruzain with detergent. P25779. Potency, µM, actives largely listed as inhibitors. purified cruzain, Z-FR-AMC fluorescence, 0.01% Triton. 200,000 compounds, 0.43% hits; also: nearly all actives have a fitted effect of over 40% in size
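Purified cruzain (1.5 nM final) was preincubated with compounds for 15 min at room temperature in 100 mM sodium acetate pH 5.5, 5 mM DTT, 0.01% Triton X-100. Reaction started with 2 uM Z-FR-AMC; AMC fluorescence change over 60 s gave activity.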
Each line names hits and unclear results; the compound was inactive in the other large screens. This is one part of a sample in which hits are shown more often than they occur. Unless noted, calls follow the shape of the dose curve; as a rule, active = well fitted curve in the direction sought with a large enough effect; inconclusive = small, poorly fitted or top-dose-only effect, or another doubt; inactive = no such curve, though single readings can be large; an effect the other way counts as inactive or inconclusive.

CCc1cccc(C)c1NC(=O)CCCSc1nc2ccccc2s1	none
O=C(Cc1cn2ccsc2n1)Nc1ccccn1	none
Cc1cccc(NC(=O)N[C@@H]2N=C(c3ccccc3)c3ccccc3N(CC(=O)c3ccccc3C)C2=O)c1	Cruzain inh noDet 32µM (no result: NS1 inh)
COc1ccc(Cl)cc1NC(=O)CSc1nc(N2CCCCC2)nc(N2CCCCC2)n1	Cruzain inh noDet 16µM
Cc1cc(Nc2cccc(C(F)(F)F)c2)nc2ccc(NC(=O)c3ccc(N(C)C)cc3)cc12	Cruzain inh noDet inconclusive (no result: NS1 inh)
O=C(CNc1ccccc1)N/N=C/c1cn(-c2ccccc2)nc1-c1ccccc1	Cruzain inh noDet 25µM
Clc1ccc(-c2noc(-c3cccnc3N3CCN(c4ccccc4)CC3)n2)cc1	none (no result: NS1 inh)
COc1cc2c(cc1OC)-c1cc3cc(OC)c(OC)cc3c(=O)n1CC2	Cruzain inh noDet inconclusive (no result: NS1 inh)
COc1ccc(/C=N/NC(=O)CCSc2nc3ccccc3s2)cc1OC	Cruzain inh noDet inconclusive
COc1ccccc1Cc1nc2ccccc2nc1SCC(=O)Nc1c(C)cccc1C	none (no result: NS1 inh)
CCCn1c(-c2ccc(F)cc2)nc2c(NCCN(C(C)C)C(C)C)nc(C)nc21	none (no result: NS1 inh)
O=C(Cc1cn2ccsc2n1)Nc1cccc2cnccc12	Cruzain inh noDet 13µM, Cruzain inh Det inconclusive
Cc1nnc(SCC(=O)NCc2ccc(N(C)C)cc2)c2nn(-c3ccccc3)c(C)c12	none (no result: NS1 inh)
O=C1C(Cl)=C(Cl)C(=O)C(Cl)=C1Cl	none (no result: NS1 inh)
COC(=O)CSc1nc(N)c2c3c(sc2n1)CCCC3	none
Cc1nc(N)sc1C(=O)N/N=C/c1ccc([N+](=O)[O-])cc1	none (no result: Cruzain inh noDet, Cruzain inh Det)
O=c1oc2ccccc2cc1-c1csc(NN=C2CCCCC2)n1	Cruzain inh noDet 20µM
COc1cccc(-n2c(/C=C/c3ccccc3O)nc3ccccc3c2=O)c1	Cruzain inh noDet 20µM (no result: NS1 inh)
O=C(CSc1nc(-c2ccccc2)cs1)Nc1nccs1	Cruzain inh noDet 25.1µM
CCN(CC)S(=O)(=O)c1ccc(C(=O)NCCSc2c(-c3ccc(OC)cc3)[nH]c3ccccc23)cc1	none (no result: NS1 inh)
Cc1c(NC(=S)NC(=O)c2sc3ccccc3c2Cl)cccc1C(=O)O	none (no result: Cruzain inh noDet, Cruzain inh Det)
O=C1CSC(=S)N1/N=C/c1c(F)cccc1F	none (no result: Cruzain inh noDet, Cruzain inh Det)
COc1ccc(CCNC(=O)c2cnn(-c3ccc(F)cc3)c2C2CCN(C(=O)OC(C)(C)C)CC2)cc1OC	Cruzain inh noDet inconclusive (no result: NS1 inh)
Cc1ccc(NC(=S)NC(=O)c2ccc(-c3ccc(Cl)cc3)o2)c(O)c1	none
COC(=O)CSc1nc2c(c(-c3ccco3)c1C#N)CCCC2	Cruzain inh noDet 20µM, Cruzain inh Det 28µM
COC(=O)[C@H]1O[C@@H](c2cc(OC)c(C)c(OC)c2OCc2ccccc2)[C@H](C)[C@@H]2O[C@]12C	none (no result: NS1 inh)
CCOC(=O)CC(=O)CSc1nc2sc(C)cc2c(=O)n1Cc1ccco1	none
Cc1nn2c(NCCCN3CCOCC3)c3c(nc2c1-c1ccccc1)CCC3	none
COc1ccc(C(=O)NCC(=O)OCC(=O)Nc2cc(OC)ccc2OC)cc1	Cruzain inh Det inconclusive
Cc1ccc(C)c(CSC2=NC(C)(C)Nc3ccccc32)c1	none (no result: NS1 inh)
CC(C)OCCCNC(=O)CN1C(=O)c2ccccc2Sc2ncccc21	none (no result: NS1 inh)
O=C(NCCc1ccccc1)c1ccc2nc(-c3ccco3)c(-c3ccco3)nc2c1	Cruzain inh noDet inconclusive, NS1 inh 14µM, Cruzain inh Det 16µM
Cc1cc(C(=O)CN2C(=O)NC(c3ccccc3)(c3ccccc3)C2=O)c(C)n1Cc1ccco1	Cruzain inh noDet inconclusive, NS1 inh inconclusive
CCCc1ccc(S(=O)(=O)N2CCC(c3nnc(-c4cccc(C)c4)o3)CC2)cc1	none (no result: NS1 inh)
O=C(Nc1ccc(Cl)c(-c2nc3ccccc3o2)c1)c1ccc(-c2cccc([N+](=O)[O-])c2)o1	none (no result: NS1 inh)
N#C/C(C(=O)NCc1ccccc1)=C1/N=C(NC(=O)c2cccs2)c2ccccc21	Cruzain inh noDet 25µM
COC(=O)[C@@H](NC(=O)O[C@@H]1C(=O)c2ccc(OC)cc2O[C@H]1c1ccc2c(c1)OCO2)C(C)C	none (no result: NS1 inh)
N=c1c(C(=O)NCC2CCCO2)cc2c(=O)n3ccccc3nc2n1Cc1ccc(F)cc1 (configuration not stated)	none (no result: Cruzain inh noDet, Cruzain inh Det)
Cc1[nH]c2c(C)cccc2c1CCNC(=O)c1ccc2c(c1[N+](=O)[O-])C(=O)c1ccccc1C2=O	Cruzain inh noDet 7.94µM
Cc1cccn2c(=O)c3cc(C(=O)NC(C)C)c(=N)n(Cc4ccncc4)c3nc12	Cruzain inh noDet inconclusive, Cruzain inh Det 32µM
C=C(C)C(=O)OCCCCCC	none (no result: NS1 inh)
COCCN1CN=C(Nc2nc3ccccc3s2)NC1	Cruzain inh noDet 16µM, Cruzain inh Det inconclusive
O=C(N/N=C\c1ccc(OC(=O)c2cccs2)cc1)c1ccc(Cl)cc1	Cruzain inh noDet 10µM
Cc1cc2nc(NC3=NCN(CCCN4CCOCC4)CN3)nc(C)c2cc1C	none (no result: Cruzain inh noDet, Cruzain inh Det)
O=C(CNC(=O)c1cccc(F)c1)OCC(=O)N1CCCCC1	Cruzain inh noDet inconclusive, Cruzain inh Det 25µM
CCC(=O)Nc1cc(-c2cn3cccnc3n2)ccc1OC	none (no result: NS1 inh)
COCCCNC(=O)C(Cc1ccccc1)NS(=O)(=O)c1ccc2c(c1)c(=O)n(C)c(=O)n2C (configuration not stated)	none
COc1cccc(CNC(=O)C(NS(=O)(=O)c2ccc3c(c2)oc(=O)n3C)C(C)C)c1 (configuration not stated)	none (no result: NS1 inh)
Cc1ccc(S(=O)(=O)N2CCCc3cc(NS(=O)(=O)c4cccc(Cl)c4)ccc32)cc1	Cruzain inh noDet 25.1µM (no result: NS1 inh)
COCCN1CN=C(Nc2nc3ccccc3o2)NC1	none
N=c1c(C(=O)NCC2CCCO2)cc2c(=O)n3ccccc3nc2n1Cc1cccnc1 (configuration not stated)	Cruzain inh noDet inconclusive, Cruzain inh Det 28µM
Cc1ccc(CN2CCSc3ccc(C(=O)Nc4ccc(C)cc4)cc32)cc1	Cruzain inh noDet 10µM (no result: NS1 inh)
CN(C)c1ccc(/C=C2\SC(=O)N(CC(O)Cn3c4ccccc4c4ccccc43)C2=O)cc1 (configuration not stated)	Cruzain inh noDet 5µM
COc1ccc(N2CCN(CC(=O)Nc3nnc(-c4ccccc4)s3)CC2)cc1	Cruzain inh noDet 25µM
O=[N+]([O-])c1ccc(S(=O)(=O)N2CCn3cccc3C2c2ccccc2F)cc1 (configuration not stated)	Cruzain inh noDet inconclusive (no result: NS1 inh)
COc1ccc(Br)cc1CNC(=O)c1ccc2c(c1)N(Cc1ccc(C)cc1)CCS2	Cruzain inh noDet 10µM (no result: NS1 inh)
COc1cc(OC)cc(C(=O)Nc2ccc(-c3nc4cc(C(C)C)ccc4o3)cc2)c1	Cruzain inh noDet 12.6µM (no result: NS1 inh)
COc1cc(OC)cc(C(=O)Nc2ccc(-c3nc4ccccc4o3)cc2)c1	Cruzain inh noDet inconclusive
O=C(N/N=C/c1cn(-c2ccccc2)nc1-c1cc2ccccc2o1)c1ccncc1	none
COc1ccc(Cl)cc1NC(=O)CSc1nc(N2CCOCC2)nc(N2CCOCC2)n1	none (no result: Cruzain inh noDet, Cruzain inh Det)
CCC(Oc1ccccc1F)C(=O)N1CCC(c2nc3ccccc3s2)CC1 (configuration not stated)	Cruzain inh noDet inconclusive (no result: NS1 inh)
CCCCC(C=O)NC(=O)C(CC(C)C)NC(=O)OCc1ccccc1 (configuration not stated)	Cruzain inh noDet 0.0025µM, Cruzain inh Det 0.002µM (no result: NS1 inh)
CCOc1ccc(CNC(=O)c2cnc3sc(N4CCOCC4)nn3c2=O)cc1OC	none (no result: NS1 inh)
Cc1ccc(C)c(SCC(=O)Nc2cccc(S(=O)(=O)NC3=NCCCCC3)c2)c1	none
COc1ccc(N=C2SC(CC(=O)Nc3ccc(OC)cc3OC)C(=O)N2C)cc1 (configuration not stated)	Cruzain inh noDet inconclusive
Cc1ccc(Cn2cc(S(=O)(=O)c3ccc(C(C)C)cc3)c(=O)c3cc4c(cc32)OCO4)cc1	Cruzain inh noDet 32µM, NS1 inh inconclusive
CCOC(=O)c1c(NC(=O)CSc2c[nH]c3ccccc23)sc2c1CCC2	Cruzain inh noDet 32µM
O=C(Nc1ccc(Cl)c(Cl)c1)Nc1ccc(N2CCCC2)c(S(=O)(=O)Nc2ccccc2Cl)c1	Cruzain inh noDet inconclusive
